HT1080 IDH1KD tx: HT-1080 IDH1 knockdown cell toxicity (counter line); HT-1080 IDH1 knockdown viability, ATP luminescence, 48 h; Potency, µM (series often up to 46.1 µM), without a hit: at the highest dose activity, negative = toxicity, actives largely listed as cytotoxic; 2% of 360,000 active;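 note: potency is the fitted concentration of half-maximal effect; 0% = DMSO wells and -100% = cell-free medium wells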
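Cytotoxicity counter-line: IDH1KD HT-1080, 48 h, CellTiter-Glo. Curves classed by r2, magnitude and activity.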
TDP1 cell CPT: DT40-hTDP1 cell growth loss with CPT; chicken DT40 Tdp1-/-;hTDP1 cells + 20 nM CPT, ATP luminescence, 48 h; Potency, µM (highest dose often 46.2 µM), without a hit: top-dose activity change, negative = growth inhibition, usual class: inhibitors; 12% of 420,000 active; AID 686979; note: potency is the fitted concentration of half-maximal effect; nearly all actives have a fitted effect of over 55% in size
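Chicken DT40 Tdp1-/- cells complemented with human TDP1, 400 cells/well, exposed to compounds plus 20 nM camptothecin for at least 48 h at 37 C; viability read as ATP content by CellTiter-Glo luminescence.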
DT40 TDP1 no CPT: qHTS for Inhibitors of human tyrosyl-DNA phosphodiesterase 1 (TDP1): qHTS in cells in absence of CPT; 15% of 420,000 active; DT40 Tdp1-/- hTDP1 cells, no CPT, ATP luminescence, 48 h; Potency, µM (doses to about 46.2 µM), inactives show at the top dose activity change, negative = growth inhibition, usual class: inhibitors; AID 686978, 2013; note: potency is the fitted concentration of half-maximal effect; nearly all actives have a fitted effect of over 55% in size
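Camptothecin absent (DMSO only). Human TDP1-complemented DT40 knockout cells, 400 cells/well, 37 °C for minimum 48 hr; ATP measured via CellTiter-Glo, 30 min dark incubation, luminescence.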
IL-1B inflam inh: inhibitors of inflammasome signaling (IL-1 beta secretion). THP-1 LPS/ATP IL-1B secretion, AlphaLISA, 16 h; active compounds read low. activity change, % at 57.5 µM. 4.7% of 360,000 active; in the data active = activity change below about -50%; inconclusive = mostly about -30% to -49%
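THP-1 cells pretreated 1 hr with compounds (up to 57.5 uM final), then stimulated with LPS (250 ng/mL final) plus ATP (1.25 mM final); secreted IL-1B measured by AlphaLISA after 16 hr, decreased signal indicating inhibition.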
HT1080-NT tox: kills 2HG-producing HT-1080-NT fibrosarcoma cells. HT-1080-NT fibrosarcoma viability, CellTiter-Glo ATP luminescence, 48 h. Potency, µM (highest dose often 46.1 µM), for the others: at the highest dose activity, negative = less viability, usual class: cytotoxic. 1.6% of 360,000 active. AID 686970;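 note: NT is the 2HG producing partner of a matched IDH1 knockdown line; potency is the fitted concentration of half-maximal effect; 0% = DMSO-treated cells and -100% = media-only wells without cells; nearly all actives have a fitted effect of over 55% in size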
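750 cells/well, RPMI + 5% FBS; 2 h settle, compound pin-transfer, 48 h at 37 degrees C. CellTiter-Glo 10 min RT, luminescence. Normalized to DMSO and media-only wells.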
uPA generation: inhibitors of cell surface uPA generation; Potency, µM (series often up to 38.3 µM), inactives show at the highest dose activity change, negative = inhibition, usual class: inhibitors; cell surface uPA generation assay, qHTS; AID 540303; 0.31% of 330,000 active; active = well fitted inhibition curve with a large enough effect; inconclusive = small, poorly fitted or top-dose-only effect; inactive = no such curve, though single readings can be large or run the other way; tested in mouse RAW 264.7 cells; note: potency is the fitted concentration of half-maximal effect; nearly all actives have a fitted effect of over 55% in size
* hit, by the source's call; [ ] = remark or other dose. Most compounds without a hit are left out; they make up all but 19% or so of the library. Unless noted, calls come from the whole dose curve; as a rule, active = well fitted curve in the direction sought with a large enough effect; inconclusive = small, poorly fitted or top-dose-only effect, or another doubt; inactive = no such curve, though single readings can be large; an effect the other way counts as inactive or inconclusive. Unless noted, % is set by controls: 0 for no effect and ±100 for the full control effect.

How did O=C(NC(c1ccccc1)c1ccsc1)C1CCN(CCOc2ccc(Cl)cc2Cl)CC1 (stereo not given) do in these assays?
HT1080 IDH1KD tx: 16.4µM*; TDP1 cell CPT: inconclusive; DT40 TDP1 no CPT: inconclusive; IL-1B inflam inh: -68.0*; HT1080-NT tox: 18.4µM*

How did COc1ccc(CNC(=O)C(=O)NCC(c2cccs2)S(=O)(=O)c2ccc(C)cc2)cc1 (stereo not given) do in these assays?
TDP1 cell CPT: 0.3%; DT40 TDP1 no CPT: inconclusive

Results for COC(=O)c1ccccc1NC(=O)CN(C)S(=O)(=O)c1ccc(OC)cc1 ?
HT1080 IDH1KD tx: 6.4%; TDP1 cell CPT: inconclusive; DT40 TDP1 no CPT: inconclusive; IL-1B inflam inh: 19.6; HT1080-NT tox: 9.5%; uPA generation: 12.0%

Results for CCCCC(=O)N1CC(=O)Nc2ccc(F)cc2C1c1ccc(F)cc1 (stereo not given) ?
HT1080 IDH1KD tx: 0.5%; TDP1 cell CPT: inconclusive; DT40 TDP1 no CPT: inconclusive; IL-1B inflam inh: -1.3; HT1080-NT tox: -1.2%; uPA generation: 2.2%

What do the screens show for `COc1ccc(NS(=O)(=O)c2cccc(NC(=O)c3ccc(S(=O)(=O)N4CCCCCC4)cc3)c2)cc1`?
HT1080 IDH1KD tx: inconclusive; TDP1 cell CPT: 3.66µM*; DT40 TDP1 no CPT: 2.59µM*; IL-1B inflam inh: -3.2; HT1080-NT tox: inconclusive; uPA generation: -7.7%

How did CCOc1ccc(S(=O)(=O)N(CC(=O)NCCSc2ccccc2)c2ccccc2)cc1 do in these assays?
TDP1 cell CPT: -0.4%; DT40 TDP1 no CPT: -1.1%

How did CC1Cc2cc(S(=O)(=O)NCCc3ccccc3)ccc2N1C(=O)C1CC1 (stereo not given) do in these assays?
HT1080 IDH1KD tx: -12.5%; TDP1 cell CPT: 14.6µM*; DT40 TDP1 no CPT: 14.6µM*; IL-1B inflam inh: -2.0; HT1080-NT tox: -2.2%; uPA generation: -19.4%

How did COc1ccc(CCNC(=O)c2nc(-c3ccc(Cl)cc3)n3c2CCCCC3)c(OC)c1 do in these assays?
TDP1 cell CPT: 10.3µM*; DT40 TDP1 no CPT: 9.2µM*

How did CC1(C(=O)NS(=O)(=O)c2ccccc2)CCN1C(=O)Cc1cccs1 (stereo not given) do in these assays?
HT1080 IDH1KD tx: 7.0%; TDP1 cell CPT: -3.4%; DT40 TDP1 no CPT: -1.7%; IL-1B inflam inh: -2.9; HT1080-NT tox: 1.4%

What do the screens show for `CC(=O)NS(=O)(=O)c1ccc(NC(=O)c2ccc(S(=O)(=O)N3CCCC3)cc2)cc1`?
HT1080 IDH1KD tx: 12.0%; TDP1 cell CPT: -1.2%; DT40 TDP1 no CPT: -3.0%; IL-1B inflam inh: 1.1; HT1080-NT tox: 2.3%; uPA generation: -22.6%

What do the screens show for `Cc1cc(C)nc(N/C=C(\C#N)C(=O)c2cccc(CSc3ccccc3)c2)n1`?
TDP1 cell CPT: inconclusive; DT40 TDP1 no CPT: -6.3%

How did COc1ccc(Nc2nc(-c3cc4cccc(OC)c4oc3=O)cs2)cc1 do in these assays?
HT1080 IDH1KD tx: -4.5%; TDP1 cell CPT: inconclusive; DT40 TDP1 no CPT: 20.6µM*; IL-1B inflam inh: 12.5; HT1080-NT tox: -9.3%; uPA generation: -2.2%

What do the screens show for `Cc1ccccc1NC(=O)CSc1nnc(NC(=O)c2ccco2)s1`?
HT1080 IDH1KD tx: -3.2%; TDP1 cell CPT: -9.8%; DT40 TDP1 no CPT: inconclusive; IL-1B inflam inh: 0.0; HT1080-NT tox: -2.4%; uPA generation: -8.7%

Results for CCN(CC(F)(F)C(F)F)S(=O)(=O)c1ccc(NC(=O)OC)cc1 ?
HT1080 IDH1KD tx: -16.1%; TDP1 cell CPT: 25.9µM*; DT40 TDP1 no CPT: 16.4µM*; IL-1B inflam inh: 18.5; HT1080-NT tox: -24.1%; uPA generation: 6.3%

Results for O=C1N=C(c2ccccc2)S/C1=C\c1cccs1 ?
HT1080 IDH1KD tx: 0.9%; TDP1 cell CPT: -27.0%; DT40 TDP1 no CPT: -18.9%; IL-1B inflam inh: -24.5; HT1080-NT tox: 2.2%; uPA generation: -0.5%

How did CCc1cc(Cn2nc(-c3ccccc3)cc2C(=O)NCc2cccc(Br)c2)on1 do in these assays?
HT1080 IDH1KD tx: -12.0%; TDP1 cell CPT: inconclusive; DT40 TDP1 no CPT: 16.4µM*; IL-1B inflam inh: -52.5*; HT1080-NT tox: -4.7%; uPA generation: inconclusive

How did CCOc1ccccc1NC(=O)CCS(=O)(=O)c1ccc2c(c1)CC(C)N2C(C)=O (stereo not given) do in these assays?
HT1080 IDH1KD tx: 0.2%; TDP1 cell CPT: 12.8%; DT40 TDP1 no CPT: -19.8%; IL-1B inflam inh: 1.0; HT1080-NT tox: -3.2%; uPA generation: 22.6%

How did CCOC(=O)Nc1nc(-c2ccccc2)c(C(=O)c2ccccc2)s1 do in these assays?
HT1080 IDH1KD tx: 0.581µM*; TDP1 cell CPT: 0.581µM*; DT40 TDP1 no CPT: 0.651µM*; IL-1B inflam inh: 46.5; HT1080-NT tox: 0.581µM*; uPA generation: -15.3%

Results for Cc1ccc(CNC(=O)CNS(=O)(=O)c2cccs2)cc1 ?
TDP1 cell CPT: -3.0%; DT40 TDP1 no CPT: -12.5%

Results for O=C1NC[C@@H](Cc2cccc3ccccc23)N(CCc2cc(C(F)(F)F)cc(C(F)(F)F)c2)C1=O ?
HT1080 IDH1KD tx: 6.8%; TDP1 cell CPT: -4.6%; DT40 TDP1 no CPT: inconclusive; IL-1B inflam inh: -50.7*; HT1080-NT tox: 7.3%; uPA generation: 10.5%

How did O=C(Nc1cccc(S(=O)(=O)N2CCCC2)c1)[C@H]1C[C@H](O)[C@@H](CO)O1 do in these assays?
HT1080 IDH1KD tx: 11.5%; TDP1 cell CPT: -24.1%; DT40 TDP1 no CPT: -11.1%; IL-1B inflam inh: 5.3; HT1080-NT tox: 25.0%

Results for Cn1cc(Br)c(C(=O)N/N=C/c2cccc(OC3CSC3)c2)n1 ?
HT1080 IDH1KD tx: inconclusive; TDP1 cell CPT: 3.6%; DT40 TDP1 no CPT: inconclusive; IL-1B inflam inh: -7.0; HT1080-NT tox: 20.3%; uPA generation: -2.9%

What do the screens show for `COc1cc(/C=C/C(=O)OCC(=O)N2c3ccccc3NC(=O)C2(C)C)cc(OC)c1OC`?
HT1080 IDH1KD tx: inconclusive; TDP1 cell CPT: 18.4µM*; DT40 TDP1 no CPT: 10.3µM*; IL-1B inflam inh: -65.3*; HT1080-NT tox: inconclusive; uPA generation: -19.4%

What do the screens show for `Cc1cccc(N2CCN(C(=O)c3ccc4c(Cl)c5c(nc4c3)CCCC5)CC2)c1C`?
TDP1 cell CPT: 18.4µM*; DT40 TDP1 no CPT: inconclusive

Results for Cc1cccc(OCC(=O)Nc2cc(S(=O)(=O)N3CCCCC3)ccc2N2CCN(C)CC2)c1 ?
HT1080 IDH1KD tx: -0.8%; TDP1 cell CPT: inconclusive; DT40 TDP1 no CPT: inconclusive; IL-1B inflam inh: -13.4; HT1080-NT tox: -1.2%; uPA generation: 9.1%

What do the screens show for `COc1cc(C(=O)c2cocc2C(=O)c2ccc3c(c2)OCO3)cc(OC)c1OC`?
HT1080 IDH1KD tx: 1.64µM*; TDP1 cell CPT: 0.731µM*; DT40 TDP1 no CPT: 0.731µM*; IL-1B inflam inh: 49.5; HT1080-NT tox: 1.3µM*; uPA generation: -5.5%

How did O=C(NCCc1ccccc1F)C1CCCN1S(=O)(=O)c1ccc2ccccc2c1 (stereo not given) do in these assays?
HT1080 IDH1KD tx: -21.6%; TDP1 cell CPT: inconclusive; DT40 TDP1 no CPT: inconclusive; IL-1B inflam inh: -4.8; HT1080-NT tox: 6.4%

How did S=C(NCCc1ccccc1)NC1CCC(NC(=S)NCCc2ccccc2)CC1 (stereo not given) do in these assays?
HT1080 IDH1KD tx: 7.3%; TDP1 cell CPT: 2.8%; DT40 TDP1 no CPT: 12.0%; IL-1B inflam inh: 14.9; HT1080-NT tox: 6.8%; uPA generation: 10.6%

What do the screens show for `NS(=O)(=O)c1cccc(NC(=O)COC(=O)CC2CC3CCC2C3)c1` (stereo not given)?
HT1080 IDH1KD tx: -9.5%; TDP1 cell CPT: -26.7%; DT40 TDP1 no CPT: 1.1%; IL-1B inflam inh: -1.3; HT1080-NT tox: -5.2%; uPA generation: -8.1%

High-throughput results: PubChem, National Center for Advancing Translational Sciences (NCATS)
